For assay [1], the target named is T1, Inhibitor of nuclear factor kappa-B kinase subunit epsilon (Homo sapiens) (UniProt Q14164).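 Note: reported values are averaged percent inhibition figures against human IKKε.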
T1 sequence (whole entry): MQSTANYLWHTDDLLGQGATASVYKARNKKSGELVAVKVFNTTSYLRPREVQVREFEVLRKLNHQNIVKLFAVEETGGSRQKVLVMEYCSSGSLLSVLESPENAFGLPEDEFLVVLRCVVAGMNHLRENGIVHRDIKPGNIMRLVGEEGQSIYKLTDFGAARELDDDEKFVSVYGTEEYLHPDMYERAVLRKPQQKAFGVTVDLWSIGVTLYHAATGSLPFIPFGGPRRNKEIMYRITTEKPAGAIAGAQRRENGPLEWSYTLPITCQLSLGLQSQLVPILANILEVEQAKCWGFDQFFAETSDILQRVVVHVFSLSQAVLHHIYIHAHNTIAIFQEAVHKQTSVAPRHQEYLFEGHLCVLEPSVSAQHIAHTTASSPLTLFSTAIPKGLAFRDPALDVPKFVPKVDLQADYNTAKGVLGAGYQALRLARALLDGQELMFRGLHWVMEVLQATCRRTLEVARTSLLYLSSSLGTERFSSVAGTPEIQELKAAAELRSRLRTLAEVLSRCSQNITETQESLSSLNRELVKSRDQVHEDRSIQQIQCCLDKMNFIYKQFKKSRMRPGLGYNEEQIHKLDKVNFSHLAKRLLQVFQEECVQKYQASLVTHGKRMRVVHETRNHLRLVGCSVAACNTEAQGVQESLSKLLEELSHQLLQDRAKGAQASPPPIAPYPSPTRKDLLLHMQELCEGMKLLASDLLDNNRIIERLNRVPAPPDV
To be noted: at 1 µM.

The target in assay [2] is T2, Serine/threonine-protein kinase Nek1 (Homo sapiens) (UniProt Q96PY6).
T2 sequence (whole entry): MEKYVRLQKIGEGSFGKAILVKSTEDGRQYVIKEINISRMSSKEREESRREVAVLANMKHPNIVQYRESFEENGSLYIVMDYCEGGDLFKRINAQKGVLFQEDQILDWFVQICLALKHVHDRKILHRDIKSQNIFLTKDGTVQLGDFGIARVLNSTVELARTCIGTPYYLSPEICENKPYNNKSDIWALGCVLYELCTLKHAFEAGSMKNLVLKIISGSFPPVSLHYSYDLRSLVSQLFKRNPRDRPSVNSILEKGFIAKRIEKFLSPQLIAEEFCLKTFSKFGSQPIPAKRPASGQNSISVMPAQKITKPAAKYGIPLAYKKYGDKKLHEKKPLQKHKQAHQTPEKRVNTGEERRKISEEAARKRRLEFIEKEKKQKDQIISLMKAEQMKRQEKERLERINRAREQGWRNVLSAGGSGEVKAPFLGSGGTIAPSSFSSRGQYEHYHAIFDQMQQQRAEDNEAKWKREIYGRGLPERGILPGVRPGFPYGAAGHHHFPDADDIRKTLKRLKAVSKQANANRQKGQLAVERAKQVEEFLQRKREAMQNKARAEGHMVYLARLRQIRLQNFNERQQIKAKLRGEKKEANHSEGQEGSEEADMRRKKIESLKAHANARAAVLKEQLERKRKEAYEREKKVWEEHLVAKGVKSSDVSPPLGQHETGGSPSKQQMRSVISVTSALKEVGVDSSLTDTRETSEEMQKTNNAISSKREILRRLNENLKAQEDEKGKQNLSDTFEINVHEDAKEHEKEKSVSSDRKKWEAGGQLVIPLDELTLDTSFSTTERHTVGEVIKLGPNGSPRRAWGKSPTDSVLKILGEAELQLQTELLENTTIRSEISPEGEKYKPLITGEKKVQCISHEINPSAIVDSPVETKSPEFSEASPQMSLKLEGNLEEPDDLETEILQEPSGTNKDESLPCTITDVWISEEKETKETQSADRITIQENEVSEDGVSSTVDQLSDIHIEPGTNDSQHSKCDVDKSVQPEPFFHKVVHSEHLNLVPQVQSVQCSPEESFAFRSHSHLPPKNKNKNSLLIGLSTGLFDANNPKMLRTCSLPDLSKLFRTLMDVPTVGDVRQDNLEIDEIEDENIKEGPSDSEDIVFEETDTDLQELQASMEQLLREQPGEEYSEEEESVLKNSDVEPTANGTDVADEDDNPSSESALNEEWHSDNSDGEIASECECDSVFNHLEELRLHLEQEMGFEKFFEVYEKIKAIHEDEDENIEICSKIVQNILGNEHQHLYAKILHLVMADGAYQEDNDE
To be noted: at 0.1 µM.

The target in assay [3] is T2, Serine/threonine-protein kinase Nek1 (Homo sapiens). To be noted: at 1 µM.
Assay [4] concerns the target T3, Serine/threonine-protein kinase Nek2 (Homo sapiens) (UniProt P51955).
T3 sequence (whole entry): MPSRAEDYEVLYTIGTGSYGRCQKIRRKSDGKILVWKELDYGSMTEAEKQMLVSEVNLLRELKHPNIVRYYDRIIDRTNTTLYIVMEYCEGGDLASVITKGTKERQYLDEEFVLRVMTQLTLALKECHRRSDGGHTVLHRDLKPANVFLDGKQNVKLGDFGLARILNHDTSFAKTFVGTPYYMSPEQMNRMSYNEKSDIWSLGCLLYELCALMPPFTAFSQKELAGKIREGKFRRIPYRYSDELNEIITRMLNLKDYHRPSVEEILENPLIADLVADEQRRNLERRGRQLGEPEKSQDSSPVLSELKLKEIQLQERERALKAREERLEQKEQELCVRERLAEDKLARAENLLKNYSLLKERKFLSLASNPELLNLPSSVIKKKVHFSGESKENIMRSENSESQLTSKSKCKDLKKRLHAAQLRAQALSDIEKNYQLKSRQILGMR
The following applies: at 0.1 µM.

Assay [5] has as its target T3, Serine/threonine-protein kinase Nek2 (Homo sapiens). To be noted: at 1 µM.
For assay [6], the target named is Serine/threonine-protein kinase Nek6 (Homo sapiens) (UniProt Q9HC98). The following applies: at 0.1 µM.
Sequence of Serine/threonine-protein kinase Nek6 (Homo sapiens) (Q9HC98 whole entry): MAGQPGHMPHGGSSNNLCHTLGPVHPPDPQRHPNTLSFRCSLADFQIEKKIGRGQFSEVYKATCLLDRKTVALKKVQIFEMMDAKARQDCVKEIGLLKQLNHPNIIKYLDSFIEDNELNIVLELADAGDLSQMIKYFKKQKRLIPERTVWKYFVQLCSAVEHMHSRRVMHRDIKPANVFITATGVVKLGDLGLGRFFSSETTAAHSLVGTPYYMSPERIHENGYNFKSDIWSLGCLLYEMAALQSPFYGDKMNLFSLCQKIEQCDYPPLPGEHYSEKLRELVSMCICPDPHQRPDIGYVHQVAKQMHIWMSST
For assay [7] the target is unchanged. To be noted: at 1 µM.
For assay [8], the target named is Serine/threonine-protein kinase Nek7 (Homo sapiens) (UniProt Q8TDX7). To be noted: at 0.1 µM.
Sequence of Serine/threonine-protein kinase Nek7 (Homo sapiens) (Q8TDX7 whole entry, looked up): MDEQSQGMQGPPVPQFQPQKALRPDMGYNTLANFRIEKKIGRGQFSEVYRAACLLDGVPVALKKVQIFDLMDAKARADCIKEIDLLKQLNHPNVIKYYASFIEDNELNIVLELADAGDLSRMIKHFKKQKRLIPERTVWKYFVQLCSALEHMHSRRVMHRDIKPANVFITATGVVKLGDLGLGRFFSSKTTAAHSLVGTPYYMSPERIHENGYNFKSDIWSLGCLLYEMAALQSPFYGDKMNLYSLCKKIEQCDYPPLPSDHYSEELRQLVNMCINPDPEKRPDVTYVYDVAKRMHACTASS
Assay [9] has the same target. The following applies: at 1 µM.
Assay [10] concerns the target T4, Serine/threonine-protein kinase Nek9 (Homo sapiens) (UniProt Q8TD19).
T4 sequence (whole entry): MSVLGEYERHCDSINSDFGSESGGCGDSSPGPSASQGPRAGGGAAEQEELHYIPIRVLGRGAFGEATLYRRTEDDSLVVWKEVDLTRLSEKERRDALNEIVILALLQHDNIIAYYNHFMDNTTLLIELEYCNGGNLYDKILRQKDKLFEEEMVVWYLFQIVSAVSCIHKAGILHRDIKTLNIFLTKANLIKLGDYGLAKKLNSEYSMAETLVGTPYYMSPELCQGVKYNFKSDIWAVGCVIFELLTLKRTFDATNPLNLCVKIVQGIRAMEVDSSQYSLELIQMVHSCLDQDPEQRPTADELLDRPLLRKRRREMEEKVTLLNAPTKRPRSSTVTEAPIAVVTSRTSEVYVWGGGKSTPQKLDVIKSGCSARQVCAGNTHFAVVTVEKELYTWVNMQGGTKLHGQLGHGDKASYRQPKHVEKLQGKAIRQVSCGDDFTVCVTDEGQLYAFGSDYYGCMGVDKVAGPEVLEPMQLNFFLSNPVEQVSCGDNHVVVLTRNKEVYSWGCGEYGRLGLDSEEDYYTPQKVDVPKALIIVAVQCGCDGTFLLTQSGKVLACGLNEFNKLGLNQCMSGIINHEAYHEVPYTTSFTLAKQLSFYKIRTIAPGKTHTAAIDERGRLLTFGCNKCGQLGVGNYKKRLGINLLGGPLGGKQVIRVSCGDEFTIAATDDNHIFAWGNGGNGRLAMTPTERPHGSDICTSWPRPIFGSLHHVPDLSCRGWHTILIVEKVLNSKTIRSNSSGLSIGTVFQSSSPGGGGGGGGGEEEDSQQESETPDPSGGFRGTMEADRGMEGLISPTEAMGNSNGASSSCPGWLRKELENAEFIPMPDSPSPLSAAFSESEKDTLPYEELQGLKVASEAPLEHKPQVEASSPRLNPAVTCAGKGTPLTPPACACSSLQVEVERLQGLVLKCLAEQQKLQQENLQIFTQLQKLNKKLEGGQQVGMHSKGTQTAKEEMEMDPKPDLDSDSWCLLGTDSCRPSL
To be noted: at 0.1 µM.

The target in assay [11] is T4, Serine/threonine-protein kinase Nek9 (Homo sapiens). The following applies: at 1 µM.
Assay [12] has as its target Serine/threonine-protein kinase PLK1 (Homo sapiens) (UniProt P53350). To be noted: at 0.1 µM.
Assay [13] shares this target. The following applies: at 1 µM.
For assay [14], the target named is T5, Dual specificity protein kinase TTK (Homo sapiens) (UniProt P33981).
T5 sequence (whole entry): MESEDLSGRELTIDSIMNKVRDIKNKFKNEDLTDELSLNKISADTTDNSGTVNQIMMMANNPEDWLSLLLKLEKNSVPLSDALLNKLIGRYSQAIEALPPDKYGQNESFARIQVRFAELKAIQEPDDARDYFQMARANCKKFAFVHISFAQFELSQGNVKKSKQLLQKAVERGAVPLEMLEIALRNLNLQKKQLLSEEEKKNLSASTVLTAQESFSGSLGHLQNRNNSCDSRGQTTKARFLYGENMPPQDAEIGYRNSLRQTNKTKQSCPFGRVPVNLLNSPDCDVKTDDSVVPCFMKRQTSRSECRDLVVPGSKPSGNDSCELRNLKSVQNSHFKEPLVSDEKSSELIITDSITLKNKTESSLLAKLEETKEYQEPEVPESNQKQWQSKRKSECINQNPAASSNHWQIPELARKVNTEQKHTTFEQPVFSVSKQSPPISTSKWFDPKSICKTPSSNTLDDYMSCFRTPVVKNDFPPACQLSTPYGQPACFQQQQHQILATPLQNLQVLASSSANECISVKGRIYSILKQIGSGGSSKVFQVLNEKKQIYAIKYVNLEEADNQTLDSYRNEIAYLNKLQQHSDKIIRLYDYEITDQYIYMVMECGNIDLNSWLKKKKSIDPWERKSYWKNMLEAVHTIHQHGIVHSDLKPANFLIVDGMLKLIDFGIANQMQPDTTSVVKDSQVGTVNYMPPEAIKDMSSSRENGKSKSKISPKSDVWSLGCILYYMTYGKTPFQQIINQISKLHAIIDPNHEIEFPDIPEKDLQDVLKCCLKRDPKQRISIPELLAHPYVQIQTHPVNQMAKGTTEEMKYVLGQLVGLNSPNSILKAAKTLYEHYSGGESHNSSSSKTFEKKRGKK
The following applies: at 0.1 µM.

In assay [15] the test system is T6, Receptor-type tyrosine-protein kinase FLT3 (Homo sapiens), P36888 [D835Y].
T6 sequence (whole entry): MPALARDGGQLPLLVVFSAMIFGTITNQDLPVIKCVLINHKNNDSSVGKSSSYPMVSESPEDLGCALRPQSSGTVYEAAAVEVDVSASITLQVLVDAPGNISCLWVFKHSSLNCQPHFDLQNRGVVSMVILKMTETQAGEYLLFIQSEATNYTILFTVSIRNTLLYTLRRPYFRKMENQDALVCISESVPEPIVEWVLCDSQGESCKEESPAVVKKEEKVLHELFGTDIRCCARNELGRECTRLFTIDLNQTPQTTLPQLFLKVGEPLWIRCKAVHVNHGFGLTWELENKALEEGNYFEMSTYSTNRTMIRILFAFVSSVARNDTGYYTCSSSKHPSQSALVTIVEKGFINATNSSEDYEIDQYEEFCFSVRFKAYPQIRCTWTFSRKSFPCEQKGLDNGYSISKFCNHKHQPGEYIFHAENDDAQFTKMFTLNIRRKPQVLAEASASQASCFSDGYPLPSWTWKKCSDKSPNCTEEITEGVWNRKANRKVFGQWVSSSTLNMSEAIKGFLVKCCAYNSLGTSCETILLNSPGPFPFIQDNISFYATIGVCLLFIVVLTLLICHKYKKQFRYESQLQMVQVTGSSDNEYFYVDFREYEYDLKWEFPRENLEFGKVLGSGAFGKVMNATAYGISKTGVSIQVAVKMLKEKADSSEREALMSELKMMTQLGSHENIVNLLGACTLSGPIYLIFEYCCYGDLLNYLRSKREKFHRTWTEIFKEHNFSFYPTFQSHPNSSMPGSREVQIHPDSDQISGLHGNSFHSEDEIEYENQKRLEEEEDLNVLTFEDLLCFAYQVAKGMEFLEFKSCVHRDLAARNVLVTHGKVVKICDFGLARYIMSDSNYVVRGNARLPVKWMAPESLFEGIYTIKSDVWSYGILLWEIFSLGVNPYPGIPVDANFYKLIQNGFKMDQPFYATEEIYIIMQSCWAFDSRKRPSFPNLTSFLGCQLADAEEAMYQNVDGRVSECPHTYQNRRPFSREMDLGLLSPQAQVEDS
The following applies: at 1 µM.

For assay [16], the target named is Vascular endothelial growth factor receptor 3 (Homo sapiens) (UniProt P35916). The following applies: at 0.1 µM.
Sequence of Vascular endothelial growth factor receptor 3 (Homo sapiens) (P35916 whole entry): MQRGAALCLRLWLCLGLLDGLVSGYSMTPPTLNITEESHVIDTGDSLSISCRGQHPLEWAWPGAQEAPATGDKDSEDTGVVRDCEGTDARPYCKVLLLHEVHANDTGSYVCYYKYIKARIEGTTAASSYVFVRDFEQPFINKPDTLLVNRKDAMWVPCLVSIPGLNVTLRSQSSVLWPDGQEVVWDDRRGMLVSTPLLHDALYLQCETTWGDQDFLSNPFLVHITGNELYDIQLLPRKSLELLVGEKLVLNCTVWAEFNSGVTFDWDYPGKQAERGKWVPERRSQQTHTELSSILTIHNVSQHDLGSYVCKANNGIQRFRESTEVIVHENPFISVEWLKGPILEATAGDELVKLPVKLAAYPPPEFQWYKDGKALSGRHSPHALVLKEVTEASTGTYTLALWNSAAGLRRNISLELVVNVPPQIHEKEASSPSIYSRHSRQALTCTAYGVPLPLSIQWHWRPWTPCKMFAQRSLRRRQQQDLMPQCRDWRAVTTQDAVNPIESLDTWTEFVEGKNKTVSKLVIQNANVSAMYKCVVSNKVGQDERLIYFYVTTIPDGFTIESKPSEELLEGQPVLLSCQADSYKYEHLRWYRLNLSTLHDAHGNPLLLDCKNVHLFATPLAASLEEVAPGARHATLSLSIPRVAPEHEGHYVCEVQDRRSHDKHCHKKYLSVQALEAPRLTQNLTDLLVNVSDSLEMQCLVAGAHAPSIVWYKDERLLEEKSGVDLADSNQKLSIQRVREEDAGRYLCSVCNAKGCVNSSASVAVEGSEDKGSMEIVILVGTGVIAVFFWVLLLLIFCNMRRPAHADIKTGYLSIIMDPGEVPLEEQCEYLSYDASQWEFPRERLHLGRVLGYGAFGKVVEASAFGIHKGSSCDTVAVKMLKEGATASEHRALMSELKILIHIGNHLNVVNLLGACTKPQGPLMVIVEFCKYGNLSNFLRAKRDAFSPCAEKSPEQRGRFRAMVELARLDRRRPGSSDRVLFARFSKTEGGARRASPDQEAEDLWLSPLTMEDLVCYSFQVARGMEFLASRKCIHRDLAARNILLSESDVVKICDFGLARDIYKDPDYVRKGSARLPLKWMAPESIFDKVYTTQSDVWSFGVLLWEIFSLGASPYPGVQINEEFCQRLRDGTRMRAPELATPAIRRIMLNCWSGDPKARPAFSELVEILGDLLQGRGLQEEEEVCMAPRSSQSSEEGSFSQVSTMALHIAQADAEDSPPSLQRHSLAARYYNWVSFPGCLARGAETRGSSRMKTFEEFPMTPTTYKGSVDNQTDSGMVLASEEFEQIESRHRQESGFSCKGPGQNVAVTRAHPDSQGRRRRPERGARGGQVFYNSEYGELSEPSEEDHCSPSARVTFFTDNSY
Assay [17] shares this target. To be noted: at 1 µM.
Assay [18] deals with Macrophage colony-stimulating factor 1 receptor (Homo sapiens) (UniProt P07333). The following applies: at 0.1 µM.
Sequence of Macrophage colony-stimulating factor 1 receptor (Homo sapiens) (P07333 whole entry): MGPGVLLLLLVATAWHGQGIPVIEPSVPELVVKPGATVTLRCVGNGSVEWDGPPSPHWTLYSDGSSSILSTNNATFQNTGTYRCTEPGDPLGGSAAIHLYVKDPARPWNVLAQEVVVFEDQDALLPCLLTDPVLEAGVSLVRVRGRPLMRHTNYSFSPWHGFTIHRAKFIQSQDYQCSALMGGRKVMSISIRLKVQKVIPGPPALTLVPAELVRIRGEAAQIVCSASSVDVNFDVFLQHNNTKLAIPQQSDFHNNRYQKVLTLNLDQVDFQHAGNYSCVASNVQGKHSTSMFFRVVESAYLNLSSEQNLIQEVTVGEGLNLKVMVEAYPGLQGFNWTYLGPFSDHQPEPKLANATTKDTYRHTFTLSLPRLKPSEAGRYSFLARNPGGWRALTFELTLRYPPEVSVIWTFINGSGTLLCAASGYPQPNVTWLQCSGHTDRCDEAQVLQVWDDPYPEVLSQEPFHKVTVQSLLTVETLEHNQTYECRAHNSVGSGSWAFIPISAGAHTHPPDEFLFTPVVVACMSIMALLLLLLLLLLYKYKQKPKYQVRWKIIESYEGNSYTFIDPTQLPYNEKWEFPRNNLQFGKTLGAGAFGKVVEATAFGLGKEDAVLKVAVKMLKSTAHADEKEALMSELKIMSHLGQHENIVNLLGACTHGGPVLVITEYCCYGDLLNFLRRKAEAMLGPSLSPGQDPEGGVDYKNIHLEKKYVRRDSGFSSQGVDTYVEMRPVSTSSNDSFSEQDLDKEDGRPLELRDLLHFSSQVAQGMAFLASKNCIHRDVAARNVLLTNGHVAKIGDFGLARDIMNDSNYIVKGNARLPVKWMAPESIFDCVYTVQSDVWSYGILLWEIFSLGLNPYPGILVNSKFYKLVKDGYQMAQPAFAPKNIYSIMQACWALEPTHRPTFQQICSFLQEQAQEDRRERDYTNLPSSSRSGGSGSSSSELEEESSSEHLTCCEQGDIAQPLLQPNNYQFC
The target is the same in assay [19]. To be noted: at 1 µM.
Assay [20] has as its target Tyrosine-protein kinase Fyn (Homo sapiens) (UniProt P06241). The following applies: at 0.1 µM.

Molecules are shown by their SMILES.

Sequence of Serine/threonine-protein kinase PLK1 (Homo sapiens) (P53350 whole entry): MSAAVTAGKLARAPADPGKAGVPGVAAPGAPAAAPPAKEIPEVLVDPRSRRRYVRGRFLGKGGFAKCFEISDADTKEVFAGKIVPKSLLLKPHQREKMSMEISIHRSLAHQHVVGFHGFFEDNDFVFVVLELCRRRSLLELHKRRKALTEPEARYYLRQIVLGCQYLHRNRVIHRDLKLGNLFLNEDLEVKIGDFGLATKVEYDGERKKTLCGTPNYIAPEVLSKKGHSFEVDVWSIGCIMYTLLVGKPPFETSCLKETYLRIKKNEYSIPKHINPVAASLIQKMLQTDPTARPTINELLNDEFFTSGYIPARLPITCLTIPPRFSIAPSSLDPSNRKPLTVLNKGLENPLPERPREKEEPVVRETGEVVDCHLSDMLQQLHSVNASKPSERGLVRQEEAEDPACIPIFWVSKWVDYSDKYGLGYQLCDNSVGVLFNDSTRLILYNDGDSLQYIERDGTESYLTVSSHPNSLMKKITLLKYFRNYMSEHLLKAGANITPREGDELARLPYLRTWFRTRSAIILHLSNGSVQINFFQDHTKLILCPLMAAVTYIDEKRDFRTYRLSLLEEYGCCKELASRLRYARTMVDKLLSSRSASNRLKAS
Sequence of Tyrosine-protein kinase Fyn (Homo sapiens) (P06241 2-537 limits assumed): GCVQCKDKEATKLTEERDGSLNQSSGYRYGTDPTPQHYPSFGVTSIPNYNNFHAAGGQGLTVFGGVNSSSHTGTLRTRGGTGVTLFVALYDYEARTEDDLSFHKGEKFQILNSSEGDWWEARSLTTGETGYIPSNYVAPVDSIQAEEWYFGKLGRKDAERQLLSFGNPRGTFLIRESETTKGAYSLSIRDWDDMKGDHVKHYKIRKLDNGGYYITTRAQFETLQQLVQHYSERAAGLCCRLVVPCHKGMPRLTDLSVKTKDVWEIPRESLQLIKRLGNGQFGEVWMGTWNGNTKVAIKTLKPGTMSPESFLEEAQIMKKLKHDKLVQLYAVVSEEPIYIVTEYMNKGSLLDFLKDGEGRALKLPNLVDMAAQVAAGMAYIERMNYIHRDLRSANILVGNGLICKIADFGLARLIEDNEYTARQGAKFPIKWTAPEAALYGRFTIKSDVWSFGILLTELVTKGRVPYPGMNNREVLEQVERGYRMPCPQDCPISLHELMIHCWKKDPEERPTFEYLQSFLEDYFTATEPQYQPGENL

`NS(=O)(=O)c1cccc(Nc2cc(-c3ccc(F)cc3)n[nH]2)c1`: the inhibition in assay [1] amounted to 8.08%; in assay [2] it was 1.79%; in assay [3] it was 3.87%; in assay [4] it was 4.43%; in assay [5] it was 6.1%; in assay [6] it was 2.48%. For the same compound, the inhibition worked out at 6.59% in assay [7]; 4.33% in assay [8]; 4.76% in assay [9]; 10.6% in assay [10]; 9.48% in assay [11]; 3.38% in assay [12]. In addition, the inhibition is 3.33% in assay [13]; 5.88% in assay [14]; 13.9% in assay [15]; -0.78% in [16]; 2.02% in assay [17]; 3.25% in [18]. The inhibition in [19] is 16.6%; in [20], 1.7%.
As to `CCCN1CCCC(c2ccc(Nc3nc(Nc4cc(F)ccc4C(N)=O)c4cc[nH]c4n3)c(OC)c2)C1` (stereo not given), the inhibition was found to be 8.28% in [1]; 3.63% in assay [2]; 21.6% in [3]; 6.55% in assay [4]; 11.1% in [5]; 1.92% in assay [6]. Besides, the inhibition in [7] came to 3.03%; in assay [8] it was 6.42%; in assay [9] it was 7.03%; in assay [10], 9.57%; in assay [11], 12.8%; in [12], 13.3%. For the same compound, the inhibition in assay [13] is 48.1%; in assay [14], 75.9%; in assay [15], 43.4%; in assay [16], -0.55%; in assay [17], 4.1%; in assay [18], 34.6%. The values for the inhibition in [19] and in assay [20] were 78.6% and 3.45%, respectively.

The values above are taken from ChEMBL document CHEMBL1961873, “Compounds: GSK PKIS; Assays: Nanosyn kinase panel” (2012).
